PubChem BioAssay AID588342 (National Center for Advancing Translational Sciences (NCATS), 2011)
In all, about 360,000 compounds went through this assay and about 25,000 (6.9%) were called active. Roughly 9% stayed inconclusive and do not appear here. Calls follow the shape of the dose curve; as a rule, active = well fitted inhibition curve with a large enough effect; inconclusive = small, poorly fitted or top-dose-only effect; inactive = flat fitted curve, though single readings scatter. What follows is part of a selection rich in actives, with near analogues and random picks from the rest. Entries that show only a call come without a potency.

biological target: Luciferin 4-monooxygenase (Photinus pyralis) (UniProt P08659); assay: qHTS profiling assay for firefly luciferase inhibitor/activator using purifed enzyme and Km concentrations of substrates (counterscreen for miR-21 project); conditions: purified FLuc, luminescence inhibition; series mostly up to 57.5 µM; also: nearly all actives have a fitted effect of over 55% in size
Sequence (P08659 whole entry, looked up): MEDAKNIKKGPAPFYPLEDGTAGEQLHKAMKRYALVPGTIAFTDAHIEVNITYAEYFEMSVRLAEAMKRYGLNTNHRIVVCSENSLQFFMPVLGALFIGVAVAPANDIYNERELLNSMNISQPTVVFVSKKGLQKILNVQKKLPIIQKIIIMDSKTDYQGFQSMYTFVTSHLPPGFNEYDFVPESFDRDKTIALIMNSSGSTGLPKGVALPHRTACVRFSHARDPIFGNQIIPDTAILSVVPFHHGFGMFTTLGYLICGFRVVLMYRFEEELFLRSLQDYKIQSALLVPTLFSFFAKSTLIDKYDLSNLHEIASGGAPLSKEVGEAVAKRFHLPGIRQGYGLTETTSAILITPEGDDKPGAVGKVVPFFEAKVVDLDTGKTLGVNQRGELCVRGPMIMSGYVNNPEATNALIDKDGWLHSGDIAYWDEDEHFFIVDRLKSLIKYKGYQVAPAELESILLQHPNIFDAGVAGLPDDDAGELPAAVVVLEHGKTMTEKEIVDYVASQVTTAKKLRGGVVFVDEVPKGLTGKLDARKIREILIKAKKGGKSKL
Method in brief: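 Biochemical qHTS of compounds, final roughly 60 µM downward over six points, against 10 nM purified firefly luciferase using Km concentrations of substrates (10 uM D-luciferin, 10 uM ATP) in Tris acetate pH 7.5 buffer; luminescence output.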
Potency is read from the fitted curve at half-maximal effect.

Structure (SMILES)	Potency
Cc1cccc(Oc2c([N+](=O)[O-])c(=O)n(C)c3ccccc23)c1	inactive
CCOC(=O)C1CCN(c2nc3c(S(=O)(=O)c4ccc(CC)cc4)nnn3c3ccc(Cl)cc23)CC1	inactive
CCN(CC)CCNC(=O)c1cc2c(=O)oc3ccc(C)cc3c2s1	inactive
COc1cc(/C=C2/C(=O)ON=C2C)ccc1OCc1ccccc1F	6.75 µM (active)
CCN(c1ccccc1)S(=O)(=O)c1cc(C(=O)NCc2ccccn2)ccc1C	inactive
COc1ccc(Cn2c(C(=O)O)c(CNCCc3cccs3)c3ccc(OC)cc32)cc1	inactive
COc1ccc(CCNC(=O)c2ccccc2OCc2ccccc2)cc1	inactive
O=C(COc1ccccc1F)Nc1ccc(C(=O)OCc2cc(=O)n3nc(C4CC4)sc3n2)cc1	inactive
COCCn1c(C)cc(C(=O)CSc2nc3ccccc3c(=O)n2C(C)COC)c1C (stereo unspecified)	inactive
CC(C)C12CN3CC(C(C)C)(CN(C1)C3c1ccc(OCc3ccccc3)cc1)C2=O (stereo unspecified)	inactive
Cc1oc2ccc(O)c(CN3CCC(C)CC3)c2c1C(=O)Nc1ccccc1	inactive
CCn1nccc1C(=O)Nc1ccc(Cl)c(Cl)c1	21.3 µM (active)
Cc1cc(C(=O)N/N=C/c2ccccc2[N+](=O)[O-])c(C)o1	16.9 µM (active)
Cc1cccc(OCC(=O)Nc2ccc(NC(=O)c3ccco3)c(C)c2)c1	inactive
O=C(O[C@H]1[C@H](Cc2ccccc2)NS(=O)(=O)[C@H]2C[C@@H]3C=C[C@]12O3)c1ccc([N+](=O)[O-])cc1	inactive
Cc1cc(NS(=O)(=O)c2ccc(NC(=O)c3cccnc3)cc2)nc(C)n1	inactive
CCOCCCNC(=O)c1c(NC(=O)Cc2coc3c(C)c(C)ccc23)sc2c1CCC2	inactive
O=c1oc2ccc(C#CC3(O)CCCCC3)cc2cc1-n1cc(-c2ccsc2)nn1	inactive
Cc1ccc(-c2nc(CS(=O)(=O)CC(=O)NCc3ccccc3Cl)c(C)o2)cc1	inactive
CCC(=O)Nc1c(C(=O)N2CCN(c3ccc(F)cc3)CC2)oc2ccccc12	inactive
COc1ccccc1OCCNC(=O)C(CCSC)NC(=O)COc1ccccc1 (stereo unspecified)	inactive
O=C(Nc1cccc2cccnc12)c1cccc2c(Br)cccc12	inactive

Structure (SMILES)	Potency
CCCN(CCC)C(=O)C1CCCN(c2ncnc3c2nc2n3CCCCC2)C1 (stereo unspecified)	inactive
COC(=O)C1C(=O)c2c([nH]c(C(=O)OCCSC)c2C)CC1C (stereo unspecified)	7.57 µM (active)
C=CCNC(=O)c1csc(-c2ccccc2)n1	inactive
Cc1cc(=O)[nH]c(SCC(=O)Nc2ccc(Br)cc2)n1	inactive
CCCC(NCC(=O)Nc1ccccc1C(=O)NC1CC1)c1ccccc1 (stereo unspecified)	inactive
CC(=O)NN1C(=O)c2ccccc2NC1c1ccccc1 (stereo unspecified)	inactive
CCOc1ccc(NC(=O)CSc2c3c(nc4ccccc24)CCCC3)cc1	inactive
CC(C)c1ccc(OCC(=O)N(Cc2ccc(N(C)C)cc2)C2CCS(=O)(=O)C2)cc1 (stereo unspecified)	inactive
COc1cc(OC)cc(-c2nc3nc(C)c(CCC(=O)Nc4ccc(C)cc4)c(C)n3n2)c1	inactive
Cc1ccc(S(=O)(=O)NC(=O)COc2ccccc2C)cc1	inactive
Cc1ccc(-n2c(SCC(=O)N3c4ccccc4Sc4ccccc43)nnc2-c2ccncc2)cc1	inactive
Cc1ccc(C)c(OCC(=O)N2CCN(C(=O)c3ccco3)CC2)c1	inactive
COc1ccc(Cc2nc3ccc(C(=O)NCc4ccccc4C)cc3o2)cc1	inactive
Cc1ccc(NC(=O)c2oc3ccc(S(=O)(=O)N4CCCCC4)cc3c2C)cc1Cl	inactive
COc1ccc(C(=O)COC(=O)c2ccc3ccccc3n2)cc1	21.3 µM (active)
CCc1ccccc1NC(=O)Cn1c(=O)n(CC2CCC(C(=O)NCCc3ccccc3)CC2)c(=O)c2ccccc21 (stereo unspecified)	inactive
COC(=O)c1c(-c2ccc(C)cc2)csc1N	inactive
Cc1c(C(=O)Nc2ccccn2)oc2ccc(Br)cc12	2.13 µM (active)
COc1ccc(NC(=O)C(=O)NCc2ccco2)cc1	inactive
CCC(=O)N1CCc2cc(S(=O)(=O)NC(CC(C)C)C(=O)NCCc3cccc(C)c3)ccc21 (stereo unspecified)	inactive
Fc1ccc(-n2ncc3c(Nc4ccc(Oc5ccccc5)cc4)ncnc32)cc1	inactive
COC(=O)c1sc(NC(=O)COC(=O)C2CCC2)c(C(=O)OC)c1C	inactive

Structure (SMILES)	Potency
CC(C)=C1SC(N2CCN(c3ccc(C)c(Cl)c3)CC2)=NC1=O	inactive
CCOC(=O)c1c(NC(=O)/C=C/c2ccco2)sc(C)c1C	inactive
O=C(Cc1cccs1)Nc1nnc(SCc2ccc(F)cc2)s1	inactive
O=C(NNC(=O)c1cccc(S(=O)(=O)Nc2ccc(Cl)cc2)c1)c1ccc(=O)[nH]c1	inactive
COc1cccc(NCCC(=O)c2cccc([N+](=O)[O-])c2)c1	15.1 µM (active)
CC(=O)c1ccc(N2CCN(CC(O)c3ccccc3)CC2)cc1 (stereo unspecified)	inactive
O=C(N/N=C/c1ccc([N+](=O)[O-])cc1)C(=O)N1CCCC1	inactive
O=C(COc1ccccc1)Nc1ccc(C(=O)N2CCCC2)cc1	inactive
O=C(/C=C/c1ccccc1)N1CCN(Cc2cc(=O)n3nc(-c4ccccc4F)sc3n2)CC1	inactive
O=C(O)c1ccc2c3c(cccc13)C(=O)N(OS(=O)(=O)c1ccccc1)C2=O	26.9 µM (active)
CCCNC(=O)C1CCC(Cn2c(=O)c3sccc3n(Cc3ccccc3F)c2=O)CC1 (stereo unspecified)	inactive
CCOCCCn1c(NN)nc2ccccc2c1=O	inactive
COc1ccc(NC(=O)CCN2CCN(CCO)CC2)cc1	inactive
COC(=O)c1cccc(NS(C)(=O)=O)c1	inactive
O=C(CCNC(=O)c1ccc(Br)cc1)NCC(c1ccco1)N1CCCCC1 (stereo unspecified)	inactive
Cc1ccccc1OCc1nc2c3cnn(-c4ccccc4F)c3ncn2n1	inactive
Cc1ccc(N2CC(c3nnc(Cc4ccccc4Cl)o3)CC2=O)cc1 (stereo unspecified)	inactive
Cc1nc2ccccc2nc1N/N=C/c1ccc(O)cc1O	12 µM (active)
CCc1nnc2c3ccccc3nc(N3CCN(c4ccc(C)cc4C)CC3)n12	inactive
Cc1cc2ccccc2n1CCC(=O)O	inactive
Cc1cc(OCC(=O)N(C)c2c(N)n(Cc3ccccc3)c(=O)[nH]c2=O)c(C(C)C)cc1Cl	inactive
CS(=O)(=O)Nc1cccc(C2=NN(S(=O)(=O)c3ccccc3)C(c3cccs3)C2)c1 (stereo unspecified)	inactive

Structure (SMILES)	Potency
CCN(CC)C(=O)CS(=O)CC(=O)Nc1cc(OCCOC)c(Cl)cc1Cl (stereo unspecified)	inactive
Cc1nc(SCC(=O)Nc2ccc(C(=O)O)cc2)n[nH]1	inactive
CCc1ccc(NC(=O)N2CCN(c3ccccc3)CC2)cc1	inactive
CCOc1ccc(-c2nnn(CC(=O)N3CCN(c4ccc(F)cc4)CC3)n2)cc1OCC	inactive
COc1ccc(/C=C/C(=O)N2CCCC2)cc1OC	inactive
Cn1c(CNC(=O)c2ccccc2F)nnc1SCc1ccc(F)cc1	inactive
CCOC(=O)c1cccc(NC(=O)c2cc(CN3CCCC3)on2)c1	inactive
Fc1ccc(-c2nn(-c3ccccc3Cl)c3c2cnc2ccccc23)cc1	inactive
CC(O)c1ccc(OCCN(C)c2ccccn2)cc1 (stereo unspecified)	15.1 µM (active)
CCOc1ccc(C(=O)c2cn(Cc3ccccc3OC)c3ccc(F)cc3c2=O)cc1	inactive
CCC(=O)Nc1nc(C)c(C(=O)Nc2cccc(Cl)c2)s1	inactive
Cc1csc2nc(COC(=O)c3ccc(NC(=O)COc4ccccc4F)cc3)cc(=O)n12	inactive
C/C(=N\NC(=O)Cc1ccccc1[N+](=O)[O-])c1cccnc1	15.1 µM (active)
Cc1ccc(Cc2nc(-c3cccc(C)c3)no2)cc1	10.7 µM (active)
O=C(NCc1cccc(Cl)c1)C1=CC=CN2CCS(=O)(=O)N=C12	inactive
COc1cc(/C=N/NC(=O)Cc2ccccc2)cc(OC)c1OC	inactive
O=C(c1c(F)cccc1F)N1CCN(S(=O)(=O)c2ccc3c(c2)OCCO3)CC1	inactive
O=C(COC(=O)CNC(=O)C1CCCCC1)NCc1ccccc1	inactive
O=C(Nc1ccc(Cl)cc1)c1ccsn1	12 µM (active)
C/C(=N\Nc1nc2ccccc2[nH]1)c1cccs1	2.69 µM (active)
CN1CCN(c2ccc(NC(=O)c3ccccc3)cc2)CC1	10.7 µM (active)
O=C(CCNC(=O)c1ccc([N+](=O)[O-])cc1)NC1CCCCC1	inactive

Structure (SMILES)	Potency
O=C(CSc1nc2ccccc2nc1Cc1ccccc1)N1CCCCC1	inactive
CC1=NOC(=O)/C1=C\c1ccccc1	inactive
Cc1ccc2c(=O)c(C(=O)c3ccc(F)cc3)cn(CC(=O)NC3CCCCC3)c2n1	inactive
CCn1ccnc1CN(C)C(=O)c1cc(COc2ccc(-n3cncn3)cc2)on1	inactive
Cc1ccc(CSc2nc3[nH]ncc3c(=O)[nH]2)cc1	13.5 µM (active)
COc1cccc(Cn2c(CNS(=O)(=O)c3ccc(Cl)s3)nc3cccnc32)c1	inactive
CCCn1c(C)cc(/C=C(\C#N)C(=O)OCC(=O)Nc2cc(OC)c(OC)c(OC)c2)c1C	13.5 µM (active)
CCOC(=O)c1cc2cc3ccccc3cc2oc1=O	9.53 µM (active)
CCN(CC)S(=O)(=O)c1ccc(C)c(NC(=O)COc2ccc(Br)cc2Cl)c1	inactive
O=C(O)COc1ccc(-c2nccc(-c3cccs3)n2)cc1	1.51 µM (active)
O=C(Nc1nc(-c2cccnc2)cs1)c1ccccc1F	inactive
Cc1ccc(Cn2c(SCC(=O)N/N=C/c3ccccc3OCC(=O)O)nc3ccccc32)cc1	inactive
CCOc1cccc(/C=C/c2ccc3ccccc3n2)c1OC(C)=O	7.57 µM (active)
Cc1ccc(C(=O)Nc2c(C(=O)NC(C)(C)C)oc3ccccc23)cc1	inactive
Cc1cccc(NC(=O)CSc2nnc(-c3ccco3)o2)c1	inactive
COc1cc(NC(=O)c2noc3c2CSc2ccccc2-3)cc(OC)c1OC	inactive
Cc1ccc(C(=O)/C=C/Nc2ccc(S(=O)(=O)Nc3onc(C)c3C)cc2)cc1	15.1 µM (active)
Cc1cccc(-c2nc(SCc3ccc(Br)cc3)n3[nH]c(=O)cc3n2)c1	inactive
